FBW7 act: FBW7 E3 ligase activators, primary screen, biochemical, AlphaScreen, human; AlphaScreen FBW7–phospho-cyclin E peptide binding, activator screen; normalized activity (activation), % at 26.1 µM; F-box/WD repeat-containing protein 7 (Homo sapiens), Q969H0; actives 0.13% (n = 650,000); AID 1259310, 2017; in the data active means normalized activity above about 1.9%;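 further: purified mutant Fbw7 with reduced substrate affinity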
MITF primary: MITF inhibitors, primary screen, biochemical, AlphaScreen, human; Microphthalmia-associated transcription factor (Homo sapiens), O75030; AlphaScreen MITF homodimerization, bead proximity signal; inhibition, % at 2.6 µM; actives 0.91% (n = 650,000); AID 1259374, 2018; in the data active means inhibition above about 50%;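 further: 0% = vehicle wells with protein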
Target sequence (O75030 whole entry, looked up): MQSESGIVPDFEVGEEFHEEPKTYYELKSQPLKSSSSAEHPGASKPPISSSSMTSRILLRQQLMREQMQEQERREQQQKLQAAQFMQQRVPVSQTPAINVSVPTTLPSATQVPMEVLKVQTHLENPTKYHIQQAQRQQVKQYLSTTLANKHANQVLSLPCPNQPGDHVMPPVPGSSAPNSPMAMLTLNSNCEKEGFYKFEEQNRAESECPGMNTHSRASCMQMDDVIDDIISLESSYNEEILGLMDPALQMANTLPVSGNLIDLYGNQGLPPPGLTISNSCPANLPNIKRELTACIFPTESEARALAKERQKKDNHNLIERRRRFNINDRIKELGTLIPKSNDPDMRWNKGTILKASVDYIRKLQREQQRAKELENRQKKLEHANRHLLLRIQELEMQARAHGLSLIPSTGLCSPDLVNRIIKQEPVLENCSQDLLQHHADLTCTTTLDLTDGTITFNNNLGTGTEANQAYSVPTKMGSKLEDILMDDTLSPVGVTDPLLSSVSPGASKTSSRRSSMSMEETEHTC
GPR151 activ: activators of human GPR151, primary screen, cell-based, PathHunter beta-arrestin, luminescence; actives 1% (n = 650,000); G-protein coupled receptor 151 (Homo sapiens), Q8TDV0; PathHunter beta-arrestin GPR151 cells; activation, % at 11.2 µM; in the data active means activation above about 4.9%;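 further: 0% = median of compound wells and 100% = cells with positive control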
TEAD-YAP block: TEAD-YAP interaction inhibition, primary screen, TEAD-YAP interaction inhibitor project, luminescence, HEK-TIYL cells. TEAD-Gal4/YAP UAS-luciferase luminescence. inhibition, % at 9.12 µM. actives 1.4% (n = 640,000). AID 1259422, 2018; in the data active means inhibition above about 32%;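 further: 0% = median of test compound wells and 100% = reference inhibitor wells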
MITF inh conf: MITF inhibitors, retest of hits, confirmation, biochemical, AlphaScreen, triplicate; shares compounds with MITF primary; AlphaScreen MITF homodimerization, biotin/His-MITF beads; inhibition, % at 2.6 µM; actives 16% (n = 4,700); AID 1259372, 2018;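 active means inhibition above a cutoff derived from the DMSO control wells, cut at about 28% in these data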;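 further: 0% = MITF dimer wells with DMSO only; inhibitors lower the bead chemiluminescence by keeping MITF from dimerizing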
AlphaScreen DR: AlphaScreen optical interference compounds, dose response, counter-screen, biochemical, HTS. AlphaScreen optical interference counterscreen, cell-free. shares compounds with MITF primary. AID 1259373, 2018. actives 6% (n = 480). IC50, µM; call rule not given here
AS interf ctr: AlphaScreen optical interference compounds, counter-screen for MITF inhibitor project, biochemical, triplicate | LysRS AlphaScreen counterscreen, signal interference | inhibition, % at 2.6 µM | shares compounds with MITF primary | actives 7.6% (n = 4,700);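 active means inhibition above a cutoff derived from the DMSO control wells, cut at about 30% in these data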
An asterisk follows results filed as active; x = no result shown; ! = repeats disagree. Most compounds without a hit are left out; they make up all but 3.5% or so of the library.

SMILES	FBW7 act	MITF primary	GPR151 activ	TEAD-YAP block	MITF inh conf	AS interf ctr	others
CCCCN(C(=O)NC(=O)NC(C)C1CC2CCC1C2)S(C)(=O)=O (configuration not stated)	0	-6	3	8	x	x
Cc1cc(-c2nc3cc(NC(=O)c4cccc([N+](=O)[O-])c4C)ccc3o2)ccc1Br	0	-11	-1	-19	x	x
c1ccc(Nc2nc(NCc3nc4ccccc4[nH]3)c3[nH]cnc3n2)nc1	0	3	0	2	x	x
Fc1cccc(CN2CCN(CC3CC=CCC3)CC2)c1 (configuration not stated)	0	83*	3	-4	-1	-3
CC1CCN(C(C)C(=O)NCc2ccco2)CC1 (configuration not stated)	0	80*	1	-5	18	23
CN(C)CC(C)(O)c1ccc2c(c1)CN(Cc1nc3ccccc3s1)CCO2 (configuration not stated)	0	15	1	-2	x	x
CC(c1ccc([N+](=O)[O-])cc1)c1nc(-c2ccncc2)no1 (configuration not stated)	0	13	-1	-3	x	x
NCC1OC(=O)C(Oc2ccccc2)=C1Br (configuration not stated)	-1	59*	0	15	77*	-18	AlphaScreen DR=>6.5
CCOc1ccccc1OCCN1CCCC1	1	75*	0	7	-12	-9
Cc1ccc(C(=O)Oc2cc(N)n(S(=O)(=O)c3ccc(C)cc3)n2)cc1	0	10	1	-13	x	x
COc1ccc(-c2n[nH]c(=S)n2/N=C/c2cc(OC)ccc2OC)cc1	0	55*	1	10	-14	6
COc1cccc(CN2CCN(Cc3ccc(OC)cc3OC)CC2)c1	0	81*	-2	-1	13	15
O=C(CSc1nnc(NC2CCCCC2)s1)NNC(=O)c1ccccc1	0	-11	3	-2	x	x
CCOc1cc(S(=O)(=O)n2ccnc2)ccc1Br	0	-5	-1	11	x	x
Nc1nc(NCCOc2ccccc2)cc(Nc2ccccc2)n1	0	2	1	-13	x	x
Cc1nnc(C)n1/N=C\c1cccc2ccccc12	0	66*	1	2	-13	-4
CCc1ccc(CN2CCN(C(=O)c3ccccc3F)CC2)cc1	0	51*	0	16	8	10
Cc1[nH]c(=O)[nH]c1C(=O)CCCCC(=O)OCC(=O)Oc1ccc2ccccc2c1	-1	112*	1	-6	111*	98*
c1ccc(CN2CCCC2c2nc(-c3ccncc3)n[nH]2)nc1 (configuration not stated)	-1	101*	0	-6	92*	100*
O=C(Cn1nnc(-c2ccccc2NC(=O)c2ccncc2)n1)NC1CCCC1	0	-2	-1	3	x	x
COc1cc(OCC(=O)O)cc(OC)c1OC	0	14	3	0	x	x
Cc1cc(C(C)(C)C)ccc1OCCOCCN1CCOCC1	0	73*	1	3	-12	11
CS(=O)(=O)N1CCCc2ccc(NC(=O)NCc3cccc4ccccc34)cc21	0	-8	-1	22	x	x
CCCN(CCC)C(=O)c1c(NC(C)=O)sc2c1CCCCC2	0	65*	2	-10	63*	38*
Cc1nc2c(C(=O)NCC3CCCO3)cnn2c(C)c1Cc1ccccc1 (configuration not stated)	0	0	0	-3	x	x
SMILES	FBW7 act	MITF primary	GPR151 activ	TEAD-YAP block	MITF inh conf	AS interf ctr	others
COc1cccc2cc(-c3csc(Nc4cccc(F)c4)n3)c(=O)oc12	0	55*	-1	-6	13	19
Cc1ccc(N2C(=O)/C(=C/c3ccc(Cl)cc3)C=C2c2ccccc2)c(Br)c1	1	13	0	2	x	x
Cc1cc(C)c(OCCCCN2CCNCC2)c(Cl)c1	0	70*	-1	-10	5	0
Cc1ccc(C2=NS(=O)(=O)N(C)C(C(=O)N(C)C3CCCCC3)=C2)cc1	0	6	-2	0	x	x
CCOC(=O)C1=C(C)NC2=C(C(=O)C(C(=O)OCC)C(c3ccc(OC)cc3)C2)C1c1cc(OC)ccc1OC (configuration not stated)	0	116*	0	0	-10	-7
COc1cccc(C(=O)Nc2ccc3oc(-c4cc(Br)ccc4Cl)nc3c2)c1	0	4	1	-7	x	x
O=C(Nc1nc2ccc(Cl)cc2s1)c1cccc(Oc2ccccc2)c1	0	74*	1	-1	1	7
COC(=O)CSc1nnnn1-c1ccccc1C	0	18	1	3	x	x
CCC(C)NS(=O)(=O)c1ccc(NC(=O)CN2CCOCC2)cc1 (configuration not stated)	0	54*	0	-8	3	17
CC1=C(C(=O)Nc2nc3ccc(Br)cc3s2)C(c2ccccc2)C2=C(CC(C)(C)CC2=O)N1 (configuration not stated)	1	-23	0	12	x	x
O=C(CNC1CCCCC1)Nc1ccc(CN2CCCCC2)cc1	0	74*	1	-7	6	18
CCOC(=O)c1c(NC(=O)C(C)Sc2nnc(CNC(=O)c3cccc(OC)c3)n2C)sc2c1CCCCC2 (configuration not stated)	0	8	-1	-3	x	x
CC(=O)c1cccc(S(=O)(=O)NCc2ccco2)c1	0	7	0	-22	x	x
O=C(Nc1cccc(O)c1)/C(=C/c1ccc([N+](=O)[O-])cc1)NC(=O)c1ccccc1	0	52*	0	6	-9	-2
O=C(Cc1ccccc1F)N1CC[C@H]2[C@H](CCCN2C(=O)C2=CCCCC2)C1	0	1	0	-6	x	x
CC1CC(C)CN(CC(=O)Nc2c3c(nc4ccccc24)CCC3)C1 (configuration not stated)	0	74*	1	-11	-7	-6
CN(C)CCCNc1ncnc2sccc12	0	73*	0	-7	2	11
C[C@H](O)[C@H]1NC(=O)[C@H]2CN(C(=O)NCc3ccccc3)CCN2C1=O	1	75*	-1	6	71*	-13	AlphaScreen DR=>6.5
Brc1ccccc1OCCCCN1CCNCC1	0	51*	0	-7	-9	-6
CCn1c(COc2cccc3cccnc23)nc2ccccc21	0	0	-1	3	x	x
Brc1ccc(CN2CCN(Cc3ccco3)CC2)cc1	0	86*	-1	-4	9	20
COc1ccc(/C=C/C(=O)Nc2ccc(S(=O)(=O)Nc3cc(C)nc(C)n3)cc2)cc1	0	0	1	-1	x	x
CN(C)CCS(=O)c1cc(-c2cn[nH]c2)ccc1NC(=O)[C@H]1Cc2cc(F)ccc2CN1 (some centres not stated)	0	56*!	0	1	72*	4	AlphaScreen DR=>6.5
COCCN(CCOC)S(=O)(=O)c1ccc(C(=O)Nc2ccc(S(N)(=O)=O)cc2)cc1	0	8	4	-4	x	x
COc1ccc(CCNC(=O)c2csc(-c3cccs3)n2)cc1	1	18	0	-3	x	x

Screening data: PubChem, The Scripps Research Institute Molecular Screening Center
